DAX1 inh-1 – DAX1 (NR0B1) inhibitors on StAR promoter, primary screen, cell-based, luminescence, SF-1 (NR5A1), full-length DAX-1 | HEK293T StAR-luciferase reporter, SF-1/DAX-1 repression relief | inhibition, % at 6.8 µM | actives 1.1% (n = 370,000) | AID 652010, 2013;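 active = inhibition above the mean over all tested compounds plus 3 SD, cut at about 3.6% in these data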;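 note: 0% = DAX-1 cells with DMSO and 100% = cells lacking DAX-1 with DMSO; higher inhibition means more luminescence from relief of DAX-1 repression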
ssDAF-12 act – S. stercoralis DAF-12 nuclear receptor activators, primary screen, cell-based, luminescence, HEK293, GRIP1 co-expression, lit1-tk-luc; AID 652126, 2013; actives 1% (n = 370,000); HEK293 ssDAF-12/GRIP1 lit1-tk-luc reporter; % of 3 µM dafachronic acid response; activation, % at 6.8 µM;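 active = activation above the mean over all tested compounds plus 3 SD, cut at about 0.9% in these data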;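 note: 0% = DMSO-only wells and 100% = 3 µM delta7-dafachronic acid wells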
hgDAF12 agonist – H. glycines DAF-12 receptor agonists, primary screen, cell-based, luminescence, HEK293, GAL4 fusion, UAS-luciferase; Nuclear hormone receptor DAF-12 (Heterodera glycines), GAL4 fusion; HEK293 GAL4-hgDAF12 UAS-luciferase reporter, agonist luminescence; normalized to butyrate control; activation, % at 6.8 µM; actives 1.8% (n = 370,000); AID 687014, 2013;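 active = activation above a cutoff set at the mean of all screened compounds plus 3 SD, cut at about 10% in these data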;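 note: 0% = DMSO wells and 100% = sodium butyrate wells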
hcDAF-12 act – H. contortus DAF-12 nuclear receptor activators, primary screen, cell-based, luminescence, HEK293, lit1-tk-luc reporter. HEK293 hcDAF-12 lit1-tk-luc reporter; 0% DMSO, 100% Δ7-dafachronic acid. activation, % at 6.8 µM. actives 1.4% (n = 370,000). AID 652067, 2013;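 active = activation above the mean of all tested compounds plus 3 SD, cut at about 5.5% in these data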;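 note: 100% = response to 3 µM Δ7-dafachronic acid high control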
DAX1 inh-2 – DAX1 (NR0B1) inhibitors, primary screen, cell-based, HEK293, Gal4-DAX1, luciferase luminescence. Nuclear receptor subfamily 0 group B member 1 (Homo sapiens), P51843. HEK293 Gal4-DAX1 luciferase reporter. inhibition, % at 6.75 µM. actives 0.99% (n = 340,000);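 active = inhibition above the mean over all tested compounds plus 3 SD, cut at about 4.2% in these data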;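 note: 0% = DAX1-transfected cells with DMSO and 100% = empty-vector control cells with DMSO; inhibition shows as a rise in luminescence from relieved DAX1 repression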
Target sequence (P51843 207-470 limits assumed): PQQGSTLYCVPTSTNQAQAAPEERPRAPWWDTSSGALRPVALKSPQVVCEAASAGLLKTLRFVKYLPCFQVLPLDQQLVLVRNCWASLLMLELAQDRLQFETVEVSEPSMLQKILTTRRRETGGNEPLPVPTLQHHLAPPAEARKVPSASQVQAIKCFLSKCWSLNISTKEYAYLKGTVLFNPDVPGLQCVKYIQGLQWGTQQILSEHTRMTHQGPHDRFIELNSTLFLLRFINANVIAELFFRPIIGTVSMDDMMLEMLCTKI
SMARCA2 act – SMARCA2 (BRM) function activators, primary screen, cell-based, luminescence, high throughput | MG213 cells, MMTV-luciferase reporter, dexamethasone, overnight | activation, % at 9.1 µM | actives 1% (n = 370,000); in the data active = activation above about 7.8%;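 note: 0% = vehicle wells and 100% = reference activator wells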
DAX1 inh confirm – DAX1 (NR0B1) inhibitors relieving SF-1 repression, confirmation, cell-based, luminescence, HEK293T, full-length DAX-1, SF-1 activated StAR promoter; shares compounds with DAX1 inh-1; HEK293T StAR-promoter luciferase reporter, SF-1/DAX-1 repression; inhibition, % at 6.8 µM; actives 87% (n = 2,400);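 active = inhibition above the average of every tested compound plus 3 SD, cut at about 3.8% in these data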;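 note: 0% = DAX-1 cells with DMSO and 100% = no DAX-1 control cells with DMSO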
Target sequence (P51843 whole entry, looked up): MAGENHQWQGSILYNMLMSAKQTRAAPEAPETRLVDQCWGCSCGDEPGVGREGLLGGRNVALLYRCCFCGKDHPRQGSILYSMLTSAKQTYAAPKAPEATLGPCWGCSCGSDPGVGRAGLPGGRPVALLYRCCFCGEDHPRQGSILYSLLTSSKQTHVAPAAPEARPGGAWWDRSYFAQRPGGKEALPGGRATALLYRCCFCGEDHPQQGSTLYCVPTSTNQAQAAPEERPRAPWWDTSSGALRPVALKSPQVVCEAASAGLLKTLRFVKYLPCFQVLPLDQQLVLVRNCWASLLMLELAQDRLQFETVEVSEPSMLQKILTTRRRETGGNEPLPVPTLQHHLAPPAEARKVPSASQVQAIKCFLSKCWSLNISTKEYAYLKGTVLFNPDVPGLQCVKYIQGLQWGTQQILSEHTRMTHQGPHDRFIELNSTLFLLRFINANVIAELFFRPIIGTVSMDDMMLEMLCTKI
SF1 mutant ctr – StAR reporter signal changes without DAX1, counter-screen for DAX1 inhibitor project, cell-based, luminescence, AF-2 mutant SF-1, transactivation; actives 78% (n = 2,400); shares compounds with DAX1 inh-1; HEK293 StAR-luciferase, SF-1 AF2 mutant; inhibition, % at 6.8 µM; AID 652136, 2013;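 active = inhibition above the mean of all tested compounds plus 3 SD, cut at about 3% in these data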;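 note: 0% = DAX-1 transfected cells with DMSO and 100% = cells without DAX-1 with DMSO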
SMARCA2 act conf – SMARCA2 (BRM) function activators, confirmation, cell-based, luminescence, triplicate | shares compounds with SMARCA2 act | MG213 cells, MMTV-luciferase with dexamethasone, overnight; MG213 cells expressing E1A, Rb sequestered; DMSO wells 0%, reference activator 100% | activation, % at 9.1 µM | actives 30% (n = 3,500) | AID 652260, 2013;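 active = activation above its plate's cutoff, the mean activation of tested wells plus 3 SD, cut at about 7.9% in these data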
GAL4-VP16 Luc – GAL4-VP16 luciferase reporter activation, counter-screen for SMARCA2 (BRM) activator project, cell-based, pG5luc, luminescence, high throughput. shares compounds with SMARCA2 act. HEK293 GAL4-VP16 pG5luc reporter; scaled: DMSO wells 0%, SAHA wells 100%. activation, % at 9.1 µM. actives 41% (n = 3,500). AID 686939, 2013;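 active = activation above the solvent-only control well mean plus 3 SD, averaged across control plates, cut at about 5.2% in these data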
LXRb hcDAF ctr – LXR agonists, Gal4 luciferase reporter, confirmation, counter-screen for hcDAF-12 agonist project, cell-based, luminescence, HEK293, H. contortus campaign | 3,400 tested, under 10 active | HEK293 Gal4-LXR tk-luc reporter, 24 h; normalized: DMSO 0%, positive control 100% | shares compounds with hcDAF-12 act | activation, % at 6.8 µM;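 active = mean percent activation of the reporter above a cutoff set as the average over tested compounds plus their standard deviation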
hcDAF12 conf – H. contortus DAF-12 receptor agonists, confirmation, cell-based, luminescence, HEK293, lit1-tk-luc, triplicate; shares compounds with hcDAF-12 act; actives 61% (n = 3,400); activation, % at 6.8 µM; AID 743032, 2013; HEK293 hcDAF-12 lit1-tk-luc reporter; % of Δ7-dafachronic acid response;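 active = mean activation across triplicate tests above the threshold derived from the earlier primary screen, cut at about 5.5% in these data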;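 note: 0% = DMSO only wells and 100% = 3 µM Δ7-dafachronic acid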
hgDAF12 conf – H. glycines DAF-12 receptor agonists, confirmation, cell-based, luminescence, HEK293, GAL4-LBD fusion; shares compounds with hgDAF12 agonist; HEK293 GAL4-hgDAF12 luciferase reporter, agonist mode; percent of butyrate response; activation, % at 6.8 µM; actives 80% (n = 3,300); AID 743050, 2013;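 active = mean activation over triplicate wells above the hit cutoff derived from the earlier primary screen, cut at about 11% in these data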;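 note: 0% = DMSO low control and 100% = 2 mM sodium butyrate high control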
LXR ag 2 – LXR agonists, Gal4 luciferase reporter, confirmation, counter-screen for hgDAF-12 agonist project, cell-based, luminescence, HEK293, H. glycines campaign. shares compounds with hgDAF12 agonist. 24 h. activation, % at 6.8 µM. 3,300 tested, under 10 active. AID 743051, 2013;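 active = mean activation of the triplicate above a set limit carried over from the primary screen, none filed active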
* hit, by the source's call. Rows were chosen to be rich in hits. Some 4.8% of all compounds tested hit in one or more screens of this group.

Screening Cc1ccc(CC(=O)Nc2ccc(Cl)cn2)cc1 returned DAX1 inh-1 0.0, ssDAF-12 act -1.4, hgDAF12 agonist 3.2, hcDAF-12 act -1.4, DAX1 inh-2 1.4 and SMARCA2 act 4.5.
For C[C@H](O)[C@@H]1C(=O)N2CCc3c([nH]c4ccccc34)[C@@H]2C[C@@H]1N(C)C(=O)Nc1ccc(Br)cc1 the results were DAX1 inh-1 1.0, ssDAF-12 act -0.6, hgDAF12 agonist 5.0, hcDAF-12 act 0.0 and SMARCA2 act -2.4.
C/C(=N/NC(=O)c1ccc2c(c1)OCO2)c1ccc(NC(=O)c2ccc(F)cc2)cc1 was read as DAX1 inh-1 5.8*, ssDAF-12 act -0.9, hgDAF12 agonist 13.7*, hcDAF-12 act 5.7*, DAX1 inh-2 1.6, SMARCA2 act 8.3*, DAX1 inh confirm 6.3*, SF1 mutant ctr 1.8, SMARCA2 act conf 6.3, GAL4-VP16 Luc 7.2*, hgDAF12 conf 6.2 and LXR ag 2 0.2.
For CCOc1ccc2nc(NC(=O)Nc3cccs3)sc2c1 the results were DAX1 inh-1 9.2*, ssDAF-12 act 0.7, hgDAF12 agonist 26.8*, hcDAF-12 act 7.9*, DAX1 inh-2 2.8, SMARCA2 act 2.7, DAX1 inh confirm 18.6*, SF1 mutant ctr 12.8*, LXRb hcDAF ctr 1.8, hcDAF12 conf 4.6, hgDAF12 conf 26.8* and LXR ag 2 1.2.
For CCCOc1ccc(C(=O)Nc2cccnc2)cc1 the results were DAX1 inh-1 0.0, ssDAF-12 act -1.4, hgDAF12 agonist -0.2, hcDAF-12 act -1.5, DAX1 inh-2 -0.3 and SMARCA2 act 1.6.
`CC(C)NC(=O)N(C)C[C@H]1OCc2cn(nn2)CCCC(=O)N([C@H](C)CO)C[C@@H]1C` gave DAX1 inh-1 1.6, ssDAF-12 act -0.6, hgDAF12 agonist -0.9, hcDAF-12 act -0.1 and SMARCA2 act -3.6.
For O=C(CCCc1cccs1)Nc1ccc2c(c1)OCO2 the results were DAX1 inh-1 5.5*, ssDAF-12 act 0.8, hgDAF12 agonist 22.0*, hcDAF-12 act 2.9, DAX1 inh-2 6.0*, SMARCA2 act 5.8, DAX1 inh confirm 9.7*, SF1 mutant ctr 6.7*, hgDAF12 conf 14.1* and LXR ag 2 0.6.
`Cc1cccc(-c2cccc3c4c([nH]c23)[C@@H]2C[C@H](N(C)C(=O)NC3CCCCC3)[C@H]([C@H](C)O)C(=O)N2CC4)c1` gave DAX1 inh-1 -0.7, ssDAF-12 act -0.8, hgDAF12 agonist 3.4, hcDAF-12 act -2.0 and SMARCA2 act -6.1.
`CC(=O)OC(C(=O)Nc1nccs1)c1ccccc1` (configuration not stated) gave DAX1 inh-1 0.6, ssDAF-12 act -0.9, hgDAF12 agonist -1.0, hcDAF-12 act 0.3, DAX1 inh-2 3.0 and SMARCA2 act -2.2.
`COc1ccccc1C/C(N)=N/OC(=O)c1ccc(C)c([N+](=O)[O-])c1` gave DAX1 inh-1 0.4, ssDAF-12 act -0.4, hgDAF12 agonist 2.2, hcDAF-12 act 1.6, DAX1 inh-2 -0.8 and SMARCA2 act -3.1.
Screening COC(CNC(=O)[C@H](Cc1ccccc1)NC1(C(=O)NC2CCCCC2)CCCC1)OC returned ssDAF-12 act -1.4, hgDAF12 agonist -0.6 and hcDAF-12 act -1.1.
`Cc1c(C(=O)N2c3ccccc3CC2C)oc2ccccc12` (configuration not stated) gave DAX1 inh-1 5.3*, ssDAF-12 act 2.3*, hgDAF12 agonist 18.0*, hcDAF-12 act 11.3*, DAX1 inh-2 3.4, SMARCA2 act 4.8, DAX1 inh confirm 8.8*, SF1 mutant ctr 6.1*, LXRb hcDAF ctr 1.2, hcDAF12 conf 16.7*, hgDAF12 conf 20.2* and LXR ag 2 0.7.
